Screening data (PubChem BioAssay)
Mot1-301 SUMO – blocks SUMOylation pathway, rescuing yeast Mot1-301 growth | S. cerevisiae Mot1-301 growth rescue, ATP luminescence, 38.5C; percent above DMSO median, 100 means doubled | growth rescue, % at 18.8 µM | 320,000 tested, 1% active | AID 2716;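 active = every valid replicate shows activation above 250% relative to neutral control wells; inactive = the rest, any valid replicate at or below 250%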
PvdQ inh – P. aeruginosa PvdQ acylase inhibition; purified PvdQ acylase, fluorescence plate reader; inhibition, % at 10 µM; 340,000 tested, 0.063% active; AID 488965; in the data active = inhibition above about 30%, passing the limit was not always enough; inconclusive = no clear call, values can overlap the other calls
HDAC3 inh – inhibitors of human histone deacetylase 3 | O15379 | recombinant HDAC3, fluorogenic peptide/trypsin coupled, fluorescence | inhibition, % at 8.3 µM | 320,000 tested, 0.15% active; in the data active = inhibition above about 26%, passing the limit was not always enough; inconclusive = no clear call, values can overlap the other calls
p-CIP stab down – compounds decreasing mouse p/CIP protein stability. F442A p/CIP-EGFP cells, EGFP fluorescence, 16 h. decrease of EGFP signal, % at 10 µM. 290,000 tested, 0.01% active;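 active = EGFP signal decrease of at least 30% at 10 µM or well 3 SD below plate mean, unless failing retest; inactive = the rest, including hits failing retest or dose response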
JMJD2C inh – inhibitors of human GASC-1 (JMJD2C) demethylase. Q9H3R0. GST-JMJD2C(1-420) H3K9me3 demethylation, DELFIA europium. inhibition, % at 2.35 µM. AID 2099. 330,000 tested, 0.069% active;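 active = more than half of a compound's replicate wells show inhibition beyond 50%, single wells judged on their own value; inconclusive = some, but no more than half, of replicates pass 50% inhibition; inactive = no replicate passes 50% inhibition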;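 also: signal counts dimethyl H3K9 product captured on neutravidin plate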
PHOSPHO1 inh – inhibitors of human PHOSPHO1 phosphatase. Q8TCT1. inhibition, % at 13.3 µM. 290,000 tested, 1.1% active. recombinant PHOSPHO1, absorbance phosphatase assay. AID 1565; in the data active = inhibition above about 60%
Target sequence (Q8TCT1 whole entry, looked up): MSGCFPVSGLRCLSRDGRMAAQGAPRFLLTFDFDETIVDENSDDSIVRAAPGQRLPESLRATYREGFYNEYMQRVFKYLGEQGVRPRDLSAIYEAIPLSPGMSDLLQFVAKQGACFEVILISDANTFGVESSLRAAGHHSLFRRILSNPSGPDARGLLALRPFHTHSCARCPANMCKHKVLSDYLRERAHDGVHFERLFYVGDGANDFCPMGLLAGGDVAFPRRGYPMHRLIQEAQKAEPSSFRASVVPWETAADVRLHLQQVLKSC
Each line names hits and unclear results; the compound was inactive in the other large screens. Only some compounds are listed: those with a hit (about 2.2% of all), similar ones and a draw of the others.

Cc1ccc(CN(C)c2ccc(S(=O)(=O)N3CCCC3)cn2)cc1	none (no result: p-CIP stab down, PHOSPHO1 inh)
CC(C)(C)C1=Nn2c(nnc2-c2ccccn2)SC1	PHOSPHO1 inh 63
CC(C)(C)c1ccc(C(=O)NC(=S)N2CCCCCC2)cc1	none
OC1(c2cccc(F)c2)CCN(Cc2ccncc2)CC1	JMJD2C inh 69
Cc1n[nH]c(=S)n1-c1ccccc1	PHOSPHO1 inh 89.5
CC(=O)c1cccc(N2C(=NC(=O)C3CC3)SC3CS(=O)(=O)CC32)c1 (stereo not drawn)	none
Cc1c(NC(=O)COC(=O)CSc2ccc(C(N)=O)cc2[N+](=O)[O-])c(=O)n(-c2ccccc2)n1C	none
S=c1[nH]nc(-c2ccco2)n1/N=C/c1ccccc1Cl	none
CC1CN(C(=O)COC(=O)c2nn(-c3ccccc3)c(=O)c3ccccc23)CC(C)O1 (stereo not drawn)	none
Cc1nccn1-c1ccc(C=O)cc1	none
CCCCCC1(C)NC(=S)N(c2ccccc2)N1 (stereo not drawn)	Mot1-301 SUMO 300
NC(=O)c1ccc(=O)n(Cc2ccc(F)c(F)c2)c1	none (no result: PHOSPHO1 inh)
Cc1cccc(NS(=O)(=O)c2ccc(C3CCCCC3)cc2)c1	Mot1-301 SUMO 792
CCOc1ccc(S(=O)(=O)N2CCC(C(=O)NCCc3ccc(S(N)(=O)=O)cc3)CC2)cc1	Mot1-301 SUMO 271
Clc1cccc(-c2ccc3ncnc(NCc4cccs4)c3c2)c1	none (no result: p-CIP stab down, JMJD2C inh, PHOSPHO1 inh)
O=C(O)C1CCN(c2ccc(S(=O)(=O)N3CCC(C(=O)O)CC3)cc2[N+](=O)[O-])CC1	none
CC(C)C1=CC2=CCC3C(C)(C(=O)O)CCCC3(C)C2CC1 (stereo not drawn) (tested in a mixture with another compound)	none (no result: PvdQ inh)
Cn1c(-c2sccc2OCc2ccc(Cl)cc2Cl)n[nH]c1=S	none
O=C1CN(C(=O)CCCc2c[nH]c3ccccc23)c2ccccc2N1	HDAC3 inh inconclusive, JMJD2C inh 54
COC(=O)c1cc(NC(=O)CSc2nnc(CN3CCOCC3)n2C)ccc1Cl	none
CCCN(c1ccccc1F)S(=O)(=O)c1c[nH]c(C(=O)OC)c1	PHOSPHO1 inh 70
COc1cc(Br)cc(C=Nc2cccc(C(F)(F)F)c2)c1O	Mot1-301 SUMO 326
CCc1cc(C(=O)NNC(=S)NC(C)c2ccccc2)cs1 (stereo not drawn)	PHOSPHO1 inh 65
O=[N+]([O-])c1ccc(N/N=C/c2cccc(O)c2O)cc1	Mot1-301 SUMO 317.4
C[C@@]12C(=O)Nc3cc(Cl)ccc3C(=O)N1[C@H]1c3cc(Cl)ccc3OC[C@@H]1[C@@H]2c1ccccc1	none (no result: p-CIP stab down, JMJD2C inh, PHOSPHO1 inh)
O=C(NCc1ccccn1)C1CCC(CNS(=O)(=O)c2cccc3nsnc23)CC1 (stereo not drawn)	PHOSPHO1 inh 63
c1ccc2c(-c3nnc(SCc4cn5ccccc5n4)o3)c[nH]c2c1	PHOSPHO1 inh 85.0
Cc1cc(Cl)c2oc(C(=O)N3CCN(c4ccncc4)CC3)c(C)c2c1	Mot1-301 SUMO 450
CCc1cccc(C)c1NC(=S)N(Cc1cccnc1)Cc1ccco1	none
CCCCn1c(SCN2C(=O)c3ccccc3C2=O)nc2cc(S(N)(=O)=O)ccc21	PHOSPHO1 inh 90 (no result: Mot1-301 SUMO, HDAC3 inh)
O=C(NCC(c1cccs1)N1CCOCC1)c1ccccc1NS(=O)(=O)c1ccc(Cl)c([N+](=O)[O-])c1 (stereo not drawn)	none
COCCSc1ccccc1C(=O)Nc1ccc([N+](=O)[O-])cc1OC	PHOSPHO1 inh 64 (no result: Mot1-301 SUMO)
CCN(CC(=O)Nc1ccc(OC)cc1)CC(=O)Nc1ccc(Cl)cc1F	none
COc1ccc(-c2n[nH]c(=S)n2/N=C/C=C\c2ccccc2OC)cc1	PHOSPHO1 inh 66.3 (no result: HDAC3 inh)
CCOc1ccccc1C1NC(=O)c2ccccc2O1 (stereo not drawn)	HDAC3 inh inconclusive
COc1ccc(NC(=O)CN2CCN(c3c(C)cc(C)cc3C)CC2)cc1	none
CCCCN(C(=O)c1cnccn1)c1c(N)n(CCC)c(=O)[nH]c1=O	none (no result: p-CIP stab down, PHOSPHO1 inh)
NC(=S)N=Nc1c(O)n(CCCl)c2ccc(Cl)cc12	Mot1-301 SUMO 341.4
O=C(CS(=O)c1cccc(C(F)(F)F)c1)Nc1ccccc1Cl (stereo not drawn)	none (no result: Mot1-301 SUMO)
COc1ccc(-c2ccc3oc(-c4ccsc4)cc(=O)c3c2)cn1	none (no result: p-CIP stab down, PHOSPHO1 inh)
CCOC(=O)c1c(S(=O)(=O)N2CCCC(C(=O)Nc3ccc(C)cn3)C2)c(C)n(C)c1C (stereo not drawn)	PHOSPHO1 inh 64.0
